Results taken from PubChem BioAssay (NCI).
“And” between values parts separate entries of the source, which are not always exact repeats. Identical values can stand only once. This is part of a sample that, as a whole, favours compounds with a hit. Of some 79,000 tested, about 15% had one in any assay. The source made the active and inactive calls. No stated cut-off is given here; in the data, active means growth inhibition above about 70%; inactive means the rest.

How the values were obtained:
[1] = NCI Yeast Anticancer Drug Screen. Data for the rad50 strain (AID 155);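 further: 0% = growth of vehicle-only cultures of the same strain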; details: S. cerevisiae rad50 strain growth inhibition; at 50.0 µM; stronger effect = higher value
How it was run: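 Yeast carrying a defined DNA repair defect were exposed to test compounds, and growth was compared with vehicle-treated controls to give percent inhibition.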

[2] = NCI Yeast Anticancer Drug Screen. Data for the mec2-1 strain (AID 157); details: S. cerevisiae mec2-1 strain, at 50.0 µM, stronger effect = higher value
How it was run: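 Mutant yeast (mec2-1) grown with compound; growth inhibition relative to vehicle control reported.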

[3] = NCI Yeast Anticancer Drug Screen. Data for the sgs1 mgt1 strain (AID 161);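 further: 0% = growth of cultures given vehicle only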; details: S. cerevisiae sgs1 mgt1 strain, at 50.0 µM, stronger effect = higher value
How it was run: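 This yeast growth screen uses a strain with defined DNA-repair lesions; compound-treated growth is compared with vehicle-treated growth.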

[4] = NCI Yeast Anticancer Drug Screen. Data for the cln2 rad14 strain (AID 165);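 further: 0% = growth equal to vehicle treated cultures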; details: S. cerevisiae cln2 rad14 strain, at 50.0 µM, stronger effect = higher value
How it was run: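 Readout is yeast growth inhibition versus vehicle-treated controls, using a strain with cln2 and rad14 alterations exposed to compound.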

[5] = NCI Yeast Anticancer Drug Screen. Data for the bub3 strain (AID 167); details: S. cerevisiae bub3 mutant strain, at 50.0 µM, stronger effect = higher value
How it was run: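 Compounds were applied to a genetically altered yeast strain carrying a cell-cycle control defect. Growth inhibition was scored against vehicle-treated controls.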

[6] = NCI Yeast Anticancer Drug Screen. Data for the mlh1 rad18 strain (AID 175); details: S. cerevisiae mlh1 rad18 strain growth inhibition; at 50.0 µM; stronger effect = higher value
How it was run: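 Genetically defined yeast (DNA repair-deficient) exposed to compounds; growth inhibition determined relative to vehicle.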

Measured: growth inhibition

c1ccc(C2=NC(c3ccccc3)N3CC23c2ccccc2)cc1 (stereo unspecified)
inactive: [1] 12.8% | [2] 15.2% | [3] 5.05% | [4] -7.6% | [5] 15.2% | [6] 24.4%

Br[CH](Br)[Hg][c]1ccccc1
active: [1] 99.2% | [2] 99.5% | [3] 94.3% | [4] 99.2% | [5] 99.2% | [6] 99.2%

O=[N+]([O-])C1CC/C(=N/O)c2nonc21 (stereo unspecified)
inactive: [1] 0.3% | [2] 9.5% | [3] 18.5% | [4] 19.6% | [5] 5.3% | [6] 18.6%

NC1(O)C(=O)NC(=O)NC1=O
inactive: [1] -21.4% | [2] -30% | [3] -18.9% | [4] -28.1% | [5] -4.05% | [6] 5.85%

N#CN1CC(C(=O)N2CCCCC2)C=C2c3cccc4[nH]cc(c34)CC21 (stereo unspecified)
inactive: [1] 9.5% | [2] -10.8% | [3] 34.5% | [4] 0.05% | [5] 8.95% | [6] 10.9%

Cc1ccc(S(=O)(=O)CC([Se]C#N)c2ccccc2)cc1 (stereo unspecified)
inactive: [1] -21.1% | [2] 2.2% | [3] -15.1% | [4] -3.9% | [5] -6.1% | [6] 1.45%

CCC1CC[N-]CC1.CCC1CC[N-]CC1.[Cl][Pt+2][Cl]
active: [3] 73%
inactive: [1] -0.95% | [2] 14.8% | [4] -42.5% | [5] 18.1% | [6] 48.8%

CCCCOCN(COCCCC)C(C)Cc1ccccc1 (stereo unspecified)
inactive: [1] 11.7% | [2] -3.3% | [3] -12.5% | [4] 11.1% | [5] -2.25% | [6] -21.8%

CC(=O)CC(C)=O.CC(=O)CC(C)=O.CC(=O)CC(C)=O.[Mn]
inactive: [1] 11.2% and 10.1% | [2] -1.45% and -5% | [3] 8% and 1.6% | [4] 10.8% and -53% | [5] -3.1% and 3.2% | [6] 8.05% and 18.4%

O=C1NC(=S)NC(=O)C1=Cc1cccc2cc3ccccc3cc12
active: [1] 97.7% | [2] 98.8% | [3] 98.5% | [4] 93.3% | [5] 98.1% | [6] 97%

CC12OCCN1CCO2
inactive: [1] 10.9% | [2] -3.25% | [3] 11.8% | [4] 5.45% | [5] 12.8% | [6] 4%

COc1ccc(CCN(C)C(C)C2C3CC4CC(C3)CC2C4)cc1OC (stereo unspecified)
inactive: [1] 35.5% | [2] 11.3% | [3] 19.2% | [4] -16.4% | [5] -1.1% | [6] 17.9%

NC(N)=N/N=C/c1c[nH]c2ccccc12
inactive: [1] -5.4% | [2] -14.2% | [3] -18% | [4] 4.8% | [5] -10.1% | [6] -25.1%

CCOP(=O)(OCC)C(N)Cc1ccc(OC)c(OC)c1 (stereo unspecified)
inactive: [1] -3.85% | [2] -4% | [3] 2.35% | [4] 19.9% | [5] 13% | [6] -16.6%

CCOC(CBr)OCC
inactive: [1] 14.4% | [2] -4.75% | [3] 0.45% | [4] -25.7% | [5] 7.55% | [6] 20.8%

ClCc1ccc2ccccc2n1
inactive: [1] 19.1% and 11.7% | [2] -8.8% and -0.5% | [3] -3.8% and 8.5% | [4] 7.55% and 3.35% | [5] -17.6% and -7.65% | [6] 9.75% and 4.55%

CC(C)=CCN1CCC2(C)c3cc(O)ccc3CCC2C1 (stereo unspecified)
inactive: [1] -9.9% | [2] -8.8% | [3] -0.8% | [4] -31.2% | [5] -6.5% | [6] -2.1%

C#CCC1(OC(N)=O)CCCCC1
inactive: [1] 19.2% | [2] 14.8% | [3] -1.35% | [4] -38.2% | [5] 3.65% | [6] -16.6%

O=C(O)c1ccccc1
inactive: [1] -11.1% and -31.2% | [2] -0.2% and -17.9% | [3] -14.8% and 33.1% | [4] -10.7% and -12% | [5] -20.5% and -3.8% | [6] -38.4% and 10.8%

O=C(N/N=C/c1cc(Br)cc(Br)c1[O-])c1ccccc1O.O=C(N/N=C/c1cc(Br)cc(Br)c1[O-])c1ccccc1O.[Fe+2]
inactive: [1] 20.4% | [2] 21.7% | [3] 52% | [4] -34.8% | [5] 34.4% | [6] 43.8%

[Pd].[Pd].[S-]CC[S-].[S-]CC[S-].c1ccc([PH+](c2ccccc2)c2ccccc2)cc1.c1ccc([PH+](c2ccccc2)c2ccccc2)cc1
inactive: [1] -4.9% | [2] 5.5% | [3] 8.9% | [4] -22.1% | [5] -2.35% | [6] 13.1%

OCC(S)CS.[Sb] (stereo unspecified)
inactive: [1] 21.1% | [2] 19.1% | [3] 29.8% | [4] 41% | [5] 44% | [6] 42%

C=CCOC(N)=O
inactive: [1] 6.85% | [2] 8.3% | [3] -0.3% | [4] 20.9% | [5] 22.5% | [6] 1.65%

COC(=O)C1=CO[C@@H](C)[C@@H]2CN3CCc4c([nH]c5cc(OC)ccc45)[C@H]3C[C@H]12
inactive: [1] -43.8% | [2] -32.6% | [3] -34% | [4] -30.1% | [5] -2.05% | [6] -41%

[Be]=[Se]
inactive: [1] -21.1% | [2] -0.4% | [3] -2.9% | [4] 2.1% | [5] -11.4% | [6] 29.7%

CCOC(=O)Cc1ccccc1
inactive: [1] 24.1% | [2] -5.85% | [3] -1.95% | [4] -2.05% | [5] 9.25% | [6] 23.8%

Clc1ccc2c(c1)Cc1cc(N(CCBr)CCBr)ccc1-2
inactive: [1] 24.8% | [2] 13.1% | [3] 40% | [4] 46.6% | [5] 12.4% | [6] 47.1%

NC(CCOCCP(=O)(O)O)C(=O)O (stereo unspecified)
inactive: [1] -51.3% | [2] -36.4% | [3] -44% | [4] -8% | [5] -15.3% | [6] -40.1%

NCCc1cc2c3c(c1)CCCN3CCC2
active: [1] 96.5% | [2] 96.5% | [3] 94.5% | [4] 88.7% | [5] 94.9% | [6] 98.2%

COc1ccc2c(c1O)-c1cc(O)cc3c1C(C2)NCC3 (stereo unspecified)
inactive: [1] 13.7% | [2] 21.8% | [3] -12.5% | [4] 7.25% | [5] 8.65% | [6] 30.9%

O=[N+]([O-])c1ccc(OCc2ccc(COc3ccc(S(=O)(=O)F)cc3)cc2)c(Cl)c1
inactive: [1] -0.6% | [2] -8.15% | [3] -2.3% | [4] -6.35% | [5] -7.6% | [6] -7.5%

COC(=O)c1nc(-c2ccc3c(n2)C(=O)C(N)=C(OC)C3=O)c(N)c(-c2ccc(OC)c(OC)c2O)c1C
inactive: [1] 58% | [2] 7.25% | [3] 36.1% | [4] 26.2% | [5] 23.2% | [6] 47.5%

C1OCN2CSCC12 (stereo unspecified)
inactive: [1] 4% | [2] 28.8% | [3] 30.4% | [4] 5.35% | [5] 27.9% | [6] 31.8%

S=c1sc(-c2ccc(Cl)cc2)c[se]1
inactive: [1] 4.45% | [2] 3.85% | [3] -13.3% | [4] -33.2% | [5] 1.7% | [6] -5.05%

Cc1nc2ccccc2[se]1
inactive: [1] -33.4% | [2] -32.5% | [3] -3.5% | [4] 3.5% | [5] 35.7% | [6] -18.1%

O=[N+]([O-])c1ccccc1-c1ccccc1
inactive: [1] 24.3% | [2] -27.8% | [3] 7.05% | [4] 13.2% | [5] -21.8% | [6] 2.25%
